Assay [1] is described as follows: S16 Schwann cell viability assay (CellTiter-Glo assay) (AID 624031). Also: nearly all actives have a fitted effect of over 70% in size. The essentials: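 Native S16 rat Schwann cells, 500-750 cells/well in DMEM with 10% FBS, dosed with compound after overnight culture and incubated 24h at 37 degree Celsius/5% CO2. Viability by CellTiter-Glo luminescence; % activity normalized to no-cell wells and DMSO-treated cells.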
On the technique in general: ATP-based viability assays read luminescence as a measure of living cells.

In a further assay the test system is AA1029. The experiment in a line: qHTS profiling for inhibitors of Plasmodium falciparum proliferation (AID 504749). Also: nearly all actives have a fitted effect of over 60% in size. Also: potency is read from the fitted curve at half-maximal effect. The conditions noted are these: P. falciparum in erythrocytes, SYBR Green DNA, 72 h; series mostly up to 28.7 µM. The essentials: (§1)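 Three-day growth assay of blood-stage parasites in erythrocytes (0.3% parasitemia, 2.5% hematocrit) at 37 C, 5% CO2, quantified by SYBR Green DNA staining after overnight detergent lysis.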
(Quantitative high-throughput screening tests each substance at several concentrations.)

A further assay has as its system AS120. Described as above. The conditions noted are these: P. falciparum in erythrocytes, SYBR Green DNA, 72 h; series mostly up to 28.7 µM. A digest of the protocol: as §1
The test system of a further assay is ATS189. The assay is described as above. The conditions noted are these: P. falciparum in erythrocytes, SYBR Green DNA, 72 h; series mostly up to 28.7 µM. A digest of the protocol:
as §1

Another assay relates to CP194. Described as above. The conditions noted are these: P. falciparum in erythrocytes, SYBR Green DNA, 72 h; series mostly up to 28.7 µM. A digest of the protocol: as §1
The test system of another assay is CP201. The description is as above. The conditions noted are these: P. falciparum in erythrocytes, SYBR Green DNA, 72 h; series mostly up to 28.7 µM. The essentials:
as §1

For another assay, the system named is CP203. The assay is described as above. The conditions noted are these: P. falciparum in erythrocytes, SYBR Green DNA, 72 h; series mostly up to 28.7 µM. A digest of the protocol:
as §1

For a further assay, the system named is CP215. The assay is described as above. The conditions noted are these: P. falciparum in erythrocytes, SYBR Green DNA, 72 h; series mostly up to 28.7 µM. A digest of the protocol: as §1
In another assay the test system is CP237. The assay is described as above. The conditions noted are these: P. falciparum in erythrocytes, SYBR Green DNA, 72 h; series mostly up to 28.7 µM. A digest of the protocol:
as §1

In another assay the test system is CP252. The assay is described as above. The conditions noted are these: P. falciparum in erythrocytes, SYBR Green DNA, 72 h; series mostly up to 28.7 µM. The essentials: as §1
The subject of a further assay is CP256. The assay is described as above. The conditions noted are these: P. falciparum in erythrocytes, SYBR Green DNA, 72 h; series mostly up to 28.7 µM. A digest of the protocol: as §1
The test system of a further assay is CP265. The assay is described as above. The conditions noted are these: P. falciparum in erythrocytes, SYBR Green DNA, 72 h; series mostly up to 28.7 µM. The essentials:
as §1

The subject of the next assay is CP266. Described as above. The conditions noted are these: P. falciparum in erythrocytes, SYBR Green DNA, 72 h; series mostly up to 28.7 µM. A digest of the protocol: as §1
Another assay deals with CP268. Described as above. The conditions noted are these: P. falciparum in erythrocytes, SYBR Green DNA, 72 h; series mostly up to 28.7 µM. The essentials:
as §1

Another assay relates to CP291. The description is as above. The conditions noted are these: P. falciparum in erythrocytes, SYBR Green DNA, 72 h; series mostly up to 28.7 µM. The essentials:
as §1

Another assay deals with CP297. The assay is described as above. The conditions noted are these: P. falciparum in erythrocytes, SYBR Green DNA, 72 h; series mostly up to 28.7 µM. The essentials:
as §1

A further assay deals with CP329. The description is as above. The conditions noted are these: P. falciparum in erythrocytes, SYBR Green DNA, 72 h; series mostly up to 28.7 µM. A digest of the protocol: as §1
A further assay relates to ECU. The assay is described as above. The conditions noted are these: P. falciparum in erythrocytes, SYBR Green DNA, 72 h; series mostly up to 28.7 µM. The essentials:
as §1

In a further assay the test system is PC15. Described as above. The conditions noted are these: P. falciparum in erythrocytes, SYBR Green DNA, 72 h; series mostly up to 28.7 µM. The essentials: as §1
Another assay deals with TAB109. The description is as above. The conditions noted are these: P. falciparum in erythrocytes, SYBR Green DNA, 72 h; series mostly up to 28.7 µM. The essentials: as §1

The values that follow come from PubChem BioAssay (NCATS).

Inconclusive results are not listed. The source made the active and inactive calls. Calls follow the shape of the dose curve; as a rule, active = well fitted curve in the direction sought with a large enough effect; inconclusive = small, poorly fitted or top-dose-only effect, or another doubt; inactive = no such curve, though single readings can be large; an effect the other way counts as inactive or inconclusive.

Take `CC(=O)O[C@]1(C(C)=O)CCC2C3CCC4=CC(=O)CCC4(C)C3(F)C(O)CC21C` (stereo not given in full): the Potency entry (in assay [1]; with AA1029; in the assay on AS120; in the assay on ATS189; in the assay on CP194; in the assay on CP201) was “inactive” each time. Besides, the Potency entry in the assay on CP203, with CP215, in the assay with CP237, with CP252, in the assay with CP256 and with CP265 was “inactive” in each case. Besides, the Potency result in the assay on CP266, in the assay with CP268, with CP291, with CP297, in the assay with CP329 and with ECU was “inactive” throughout. The Potency result in the assay with PC15 and in the assay with TAB109 was “inactive” in each case.
Turning to `O=C(O)C(O)c1ccccc1` (stereo not given), the Potency result (in assay [1]; with AA1029; in the assay on AS120; in the assay on ATS189; with CP194; in the assay with CP201) was “inactive” throughout. Besides, the Potency entry in the assay on CP203, in the assay on CP215, in the assay with CP237, in the assay with CP252, in the assay with CP265 and in the assay on CP266 was “inactive” in each case. Besides, the Potency result in the assay on CP268, in the assay on CP291, in the assay on CP297, in the assay with CP329, with ECU and in the assay with PC15 was “inactive” in each case. In the assay with TAB109, the Potency result is “inactive”.
Take `OC[C@@H](O)C(O[C@@H]1O[C@@H](CO)[C@H](O)[C@H](O)[C@H]1O)[C@H](O)[C@@H](O)CO` (stereo not given in full): the Potency result (in assay [1]; in the assay on AA1029; in the assay on AS120; with ATS189; in the assay with CP194; in the assay with CP201) was “inactive” each time. Besides, the Potency result in the assay with CP203, in the assay with CP215, in the assay on CP237, in the assay on CP252, with CP256 and with CP265 was “inactive” each time. Further, the Potency result with CP266, with CP268, in the assay with CP291, with CP297, in the assay on CP329 and with ECU was “inactive” each time. Further, the Potency result with PC15 and with TAB109 was “inactive” in each case.
As for `C[C@@H](O)[C@@H]1C(=O)N2C(C(=O)O)=C([C@H]3CCCO3)S[C@H]12`, the Potency entry (in assay [1]; with AA1029; with AS120; in the assay on ATS189; with CP194; in the assay with CP203) was “inactive” each time. Besides, the Potency entry with CP215, in the assay on CP237, in the assay with CP252, in the assay with CP256, in the assay with CP265 and with CP266 was “inactive” throughout. Besides, the Potency entry in the assay on CP268, with CP291, with CP297, in the assay on CP329, in the assay with ECU and with PC15 was “inactive” throughout. Further, the Potency result in the assay with TAB109 was “inactive”.
Turning to `NC(CSSCC(N)C(=O)O)C(=O)O` (stereo not given), the Potency entry (in [1]; in the assay with AA1029; in the assay on AS120; with ATS189; in the assay with CP194; in the assay on CP201) was “inactive” throughout. The Potency result in the assay on CP203, in the assay on CP215, in the assay with CP237, in the assay on CP252, in the assay with CP256 and in the assay with CP265 was “inactive” throughout. In addition, the Potency entry in the assay with CP266, in the assay on CP268, in the assay with CP291, with CP297, with CP329 and in the assay on ECU was “inactive” throughout. Also, the Potency entry in the assay with PC15 and in the assay on TAB109 was “inactive” throughout.
In the case of `C[C@]12CC[C@@H]3c4ccc(O)cc4C[C@@H](CCCCCCCCCS(=O)CCCC(F)(F)C(F)(F)F)C3[C@@H]1CC[C@@H]2O` (stereo not given in full), the Potency result (in assay [1]; in the assay on CP266) was “inactive” each time. Moreover, the Potency in the assay with AA1029 was 7.08 µM (active); in the assay on AS120 it was 2.51 µM (active); in the assay on ATS189 it was 7.94 µM (active); with CP237, 5.01 µM (active); in the assay with CP252 it was 8.91 µM (active); in the assay with CP265, 11.2 µM (active). Further, the Potency with CP291 was 12 µM (active); in the assay with CP297 it was 4.26 µM (active); with ECU it was 3.55 µM (active); in the assay with PC15 it was 11.2 µM (active); in the assay with TAB109, 10 µM (active).
`C[C@@H]1CCN(C(=O)[C@H](CCCNC(=N)N)NS(=O)(=O)c2cccc3c2NC[C@H](C)C3)[C@@H](C(=O)O)C1`: the Potency entry (in assay [1]; with AA1029; in the assay with AS120; with ATS189; in the assay on CP194; in the assay with CP201) was “inactive” in each case. The Potency result with CP215, with CP237, in the assay on CP252, in the assay with CP256, with CP265 and in the assay with CP266 was “inactive” in each case. The Potency entry with CP268, with CP291, in the assay on CP297, in the assay with CP329, in the assay with ECU and in the assay with PC15 was “inactive” each time. For the same compound, in the assay on TAB109, the Potency entry was “inactive”.
Consider `Cc1cc2nc3c(=O)[nH]c(=O)nc-3n(CC(O)C(O)C(O)COP(=O)(O)O)c2cc1C` (stereo not given), for which the Potency entry (in [1]; in the assay with AA1029; with AS120; in the assay with ATS189; with CP194; in the assay on CP201) was “inactive” in each case. The Potency result in the assay with CP203, with CP215, in the assay with CP237, in the assay on CP252, in the assay on CP256 and in the assay on CP265 was “inactive” in each case. Further, the Potency result with CP266, in the assay on CP268, in the assay with CP291, in the assay with CP297, with CP329 and in the assay with ECU was “inactive” in each case. Besides, the Potency result in the assay on PC15 and in the assay with TAB109 was “inactive” throughout.
In the case of `CCN(CC)C(=O)[C@@]1(c2ccccc2)C[C@@H]1CN`, the Potency result (in [1]; with AA1029; with AS120; with ATS189; with CP194; in the assay on CP201) was “inactive” throughout. The Potency result in the assay with CP203, in the assay on CP215, with CP237, in the assay on CP252, in the assay with CP256 and in the assay on CP265 was “inactive” throughout. Moreover, the Potency result in the assay on CP266, in the assay with CP268, in the assay with CP291, with CP297, with CP329 and in the assay with ECU was “inactive” each time. In the assay with PC15, the Potency result is “inactive”.
As to `COc1cc(/C=C2\CCC/C(=C\c3ccc(O)c(OC)c3)C2=O)ccc1O`, the Potency result in assay [1] was “inactive”. The Potency in the assay with AA1029 is 12.6 µM (active); in the assay with AS120, 8.91 µM (active); with CP215 it was 15.1 µM (active); in the assay with CP237, 14.1 µM (active); with CP265, 14.1 µM (active); with CP297, 13.5 µM (active). Besides, the figures for the Potency in the assay with ECU, in the assay on PC15 and in the assay with TAB109 were 11.2 µM (active), 12.6 µM (active) and 12.6 µM (active), respectively.
For `CC(C)C(=O)OCC(=O)[C@@]12OC(C3CCCCC3)O[C@@H]1CC1C3CCC4=CC(=O)C=C[C@]4(C)C3[C@@H](O)C[C@@]12C` (stereo not given in full), the Potency with AA1029 is 0.891 µM (active); with AS120, 0.794 µM (active); with ATS189, 0.891 µM (active); with CP237 it was 1.41 µM (active); in the assay on CP252 it was 1 µM (active); in the assay on CP256 it was 1.12 µM (active). For the same compound, the Potency in the assay on CP265 was 1 µM (active); in the assay with CP266, 1.35 µM (active); in the assay on ECU, 1.12 µM (active); in the assay with PC15, 1.58 µM (active); with TAB109 it was 0.708 µM (active).
`CCCCC(=O)O[C@]1(C(=O)CO)CCC2C3CCC4=CC(=O)CCC4(C)C3C(O)CC21C` (stereo not given in full): the Potency result (in [1]; with AA1029; with AS120; with ATS189; in the assay on CP194; in the assay on CP201) was “inactive” in each case. The Potency result in the assay with CP203, in the assay on CP215, with CP237, in the assay with CP252, in the assay with CP256 and with CP265 was “inactive” throughout. For the same compound, the Potency entry in the assay with CP266, in the assay with CP268, in the assay on CP291, in the assay on CP297, with CP329 and in the assay on ECU was “inactive” in each case. Further, the Potency entry in the assay with PC15 and with TAB109 was “inactive” throughout.
